Reference: PubChem BioAssay (EPA / NIEHS)
Records with an inconclusive call do not appear. Calls of active or inactive are those of the source. Rule for the calls: active = hit-call score of the fitted dose curve at least 0.9, where 1 is the maximum; inconclusive = response in the unintended direction; inactive = score below 0.9.

Assay: ATG_XTT_Cytotoxicity: Cytotoxicity Assessment in the Attagene TRANS-FACTORIAL HepG2 Assay (AID 2283584)
Method in brief: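 Transfect HepG2 with GAL4-UAS reporter units, dose compound, incubate 24 h, then measure viable cell number by XTT. Fit concentration response against DMSO baseline.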

| SMILES | outcome |
| --- | --- |
| C[N+](C)(C)CCO | inactive |
| O=C1OCc2ccccc21 | inactive |
| CCCC[N+](C)(CCCC)CCCC | inactive |
| CC1(C)[C@H](C=C(Cl)Cl)[C@H]1C(=O)OCc1cccc(Oc2ccccc2)c1 | inactive |
| O=C1CCCCCCCCCCCC(=O)OCCO1 | inactive |
| CC(C)N(c1ccccc1)C(C)C | inactive |
| CCC=C(C)C=O | inactive |
| CCC(CC)CO | inactive |
| Cc1cccc(C)c1 | inactive |
| CC(CO)(CO)[N+](=O)[O-] | inactive |
| O=C(O)c1ccc(C(=O)O)c(C(=O)O)c1 | inactive |
| NC(=O)c1c(Cl)cccc1Cl | inactive |
| CC(=O)OCC=C(C)CCC=C(C)CCC=C(C)C | inactive |
| CCC(=O)OCC=Cc1ccccc1 | inactive |
| CCC(=O)OC/C=C(\C)CCC=C(C)C | inactive |
| NNC(=O)OCc1ccccc1 | inactive |
| CCCOC(=O)CC | inactive |
| O=C(O)c1cc2ccccc2cc1O | inactive |
| C=C1CC[C@H]2O[C@]2(C)CC[C@@H]2[C@@H]1CC2(C)C | inactive |
| CCO[Si](CCC#N)(OCC)OCC | inactive |

| SMILES | outcome |
| --- | --- |
| NS(=O)(=O)c1cc(C(=O)O)c(NCc2ccco2)cc1Cl | inactive |
| CC(C)(C)c1cc(CCC(=O)OCCSCCOC(=O)CCc2cc(C(C)(C)C)c(O)c(C(C)(C)C)c2)cc(C(C)(C)C)c1O | inactive |
| CC(O)CN (centres undefined) | inactive |
| c1ccc2c(c1)-c1ccc3ccc4cccc5cc-2c1c3c45 | inactive |
| CCCC1CCOC(C)S1 (centres undefined) | inactive |
| CCCC1CCC(=O)CC1 | inactive |
| OCC=Cc1ccccc1 | inactive |
| c1ccc(Sc2ccccc2)cc1 | inactive |
| CC(=N[Si](C)(C)C)O[Si](C)(C)C | inactive |
| Cc1ccccc1S | inactive |
| C=C(C)C(=O)OCCOCCOC(=O)C(=C)C | inactive |
| O=c1cc[nH]cc1 | inactive |
| C1COCO1 | inactive |
| CC(=O)c1ccc(C)cc1 | inactive |
| O=C1CCC(=O)N1 | inactive |
| N#CCCNCCC#N | inactive |
| CCCCCCCCSCc1cc(C)c(O)c(CSCCCCCCCC)c1 | inactive |
| CC=CC(=O)C1=C(C)C=CCC1(C)C | inactive |
| CC(=O)CCC(=O)O | inactive |
